# Assay results taken from PubChem BioAssay.
# For some of these results: Results with a measured potency or affinity are listed apart. The source made the active and inactive calls.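 How the source made its calls, unless noted: active means hit in primary screen, with calcium signal over 5 SD above buffer well mean in both duplicates; inactive means the rest.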
# Assays:
# [1] = tested on: TRPC4 beta (transient receptor potential cation channel C4), mouse; test: TRPC4 cation channel opening, retest – cell-based, Fluo4 calcium, HEK293 TRPC4beta/mu-opioid, duplicates, 10 µM, confirmation (AID 2426;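 active means fluorescence ratio normalized to control raised more than 50% in primary screen plus both repeat runs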;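 on activation: percent rise of integrated ratio over buffer wells lacking compound which define 0%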); details: Fluo4 calcium fluorescence, at 10 µM; stronger effect = higher value
# [2] = tested on: transient receptor potential cation channel C4 beta (TRPC4), mouse; test: TRPC4 cation channel opening, second retest – cell-based, second round, Fluo4, HEK293 TRPC4beta/mu-opioid, 1 µM, confirmation (AID 2461;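 active means primary screen active and over 50% activation in each of two duplicate runs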;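 on activation: 0% = wells without test compound as baseline of integrated fluorescence ratio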); details: Fluo4 calcium fluorescence, at 1 µM; stronger effect = higher value
# [3] = tested on: TRPC4 (transient receptor potential cation channel C4 beta), mouse; test: potentiation of DAMGO EC20 TRPC4 response – cell-based, second round, Fluo-4, HEK293 TRPC4beta/mu-opioid, 1 µM, confirmation (AID 2554;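 active means primary screen hit whose fluorescence ratio, in both repeats, exceeds the weak agonist control mean by 3 SD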); details: DAMGO EC20, Fluo-4 calcium flux, at 1 µM; stronger effect = higher value
# [4] = tested on: TRPC4 beta (transient receptor potential cation channel C4), mouse; test: potentiation of DAMGO EC20 TRPC4 response – cell-based, Fluo-4, HEK293 TRPC4beta/mu-opioid, confirmation (AID 2555;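 active means primary screen hit whose calcium fluorescence ratio, in both repeats, exceeds the weak agonist control mean by 3 SD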); details: DAMGO EC20, Fluo-4 calcium flux, at 10 µM; stronger effect = higher value
# [5] = molecular target: Short transient receptor potential channel 4 (Mus musculus) (UniProt Q9QUQ5); test: blockers of DAMGO-evoked TRPC4 calcium flux – cell-based, Fluo4, HEK293 TRPC4beta/mu-opioid, confirmation (AID 2636;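 active means calcium signal cut by more than 3 SD below the full-agonist control yet still positive, in both repeats and the earlier primary screen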); details: at 10 µM; stronger effect = higher value
# Sequence of Short transient receptor potential channel 4 (Mus musculus) (Q9QUQ5 whole entry, looked up): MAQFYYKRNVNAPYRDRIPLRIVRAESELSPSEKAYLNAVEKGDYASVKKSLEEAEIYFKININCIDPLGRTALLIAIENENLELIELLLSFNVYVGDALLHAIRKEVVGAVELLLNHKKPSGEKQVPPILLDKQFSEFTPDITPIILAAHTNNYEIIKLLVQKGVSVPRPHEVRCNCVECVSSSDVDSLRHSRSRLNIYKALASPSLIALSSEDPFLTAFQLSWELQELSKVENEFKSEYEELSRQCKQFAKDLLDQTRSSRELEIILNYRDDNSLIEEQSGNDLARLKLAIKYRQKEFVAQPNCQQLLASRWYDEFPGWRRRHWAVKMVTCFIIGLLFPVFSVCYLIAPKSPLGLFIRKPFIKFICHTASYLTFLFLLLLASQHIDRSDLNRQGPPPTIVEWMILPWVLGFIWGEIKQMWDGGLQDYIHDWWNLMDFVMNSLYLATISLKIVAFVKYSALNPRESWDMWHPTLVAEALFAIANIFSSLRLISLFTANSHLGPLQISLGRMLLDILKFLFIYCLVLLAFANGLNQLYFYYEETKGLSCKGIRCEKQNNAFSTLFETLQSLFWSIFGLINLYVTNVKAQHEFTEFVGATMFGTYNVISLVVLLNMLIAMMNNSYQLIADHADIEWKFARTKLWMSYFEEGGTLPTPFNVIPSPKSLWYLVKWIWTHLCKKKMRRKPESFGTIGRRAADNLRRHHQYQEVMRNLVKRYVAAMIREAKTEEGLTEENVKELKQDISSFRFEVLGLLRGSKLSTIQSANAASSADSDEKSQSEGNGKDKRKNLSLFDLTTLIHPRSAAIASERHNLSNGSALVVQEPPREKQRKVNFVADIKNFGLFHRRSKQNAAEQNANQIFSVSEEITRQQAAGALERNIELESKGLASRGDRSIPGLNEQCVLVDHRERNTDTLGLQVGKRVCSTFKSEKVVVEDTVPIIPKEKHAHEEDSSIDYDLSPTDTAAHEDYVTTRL
# [6] = molecular target: Short transient receptor potential channel 4 (Mus musculus) (UniProt Q9QUQ5); test: blockers of DAMGO-evoked TRPC4 calcium flux – cell-based, second round, Fluo4, HEK293 TRPC4beta/mu-opioid, 1 µM, confirmation (AID 2637;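 active means calcium signal ratio cut to more than 3 SD under the fully stimulated control mean yet still positive, in both repeats and the primary screen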;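 on inhibition: percent of integrated ratio relative to wells lacking test compound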); details: at 1 µM; stronger effect = higher value
# [7] = molecular target: Short transient receptor potential channel 4 (Mus musculus) (UniProt Q9QUQ5); test: potentiation of DAMGO-evoked TRPC4 calcium signal – cell-based, HEK293 TRPC4/mu-opioid, Fluo-4 calcium, EC20 DAMGO, dose response (AID 434941;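 active means earlier screen potentiator hit that boosts the TRPC4 ion channel at some dose, with a dose response; inactive means no potentiation, no dose response, or not a prior hit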;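 further: calcium entry triggered by an EC20 dose of DAMGO at the co-expressed mu-opioid receptor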)
# [8] = molecular target: Short transient receptor potential channel 6 (Mus musculus) (UniProt Q61143); test: TRPC6 blockade by TRPC4 inhibitor hits – cell-based, HEK293, membrane potential dye, duplicate, selectivity assay for TRPC4 inhibitor project, confirmation (AID 434948;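 active means active in primary screen and both duplicates, each dropping signal beyond three positive-control SD with fluorescence still positive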); details: HEK293 TRPC6, membrane potential dye fluorescence, at 10 µM, stimulated with maximal-effect acetylcholine; stronger effect = higher value
# Sequence of Short transient receptor potential channel 6 (Mus musculus) (Q61143 whole entry, looked up): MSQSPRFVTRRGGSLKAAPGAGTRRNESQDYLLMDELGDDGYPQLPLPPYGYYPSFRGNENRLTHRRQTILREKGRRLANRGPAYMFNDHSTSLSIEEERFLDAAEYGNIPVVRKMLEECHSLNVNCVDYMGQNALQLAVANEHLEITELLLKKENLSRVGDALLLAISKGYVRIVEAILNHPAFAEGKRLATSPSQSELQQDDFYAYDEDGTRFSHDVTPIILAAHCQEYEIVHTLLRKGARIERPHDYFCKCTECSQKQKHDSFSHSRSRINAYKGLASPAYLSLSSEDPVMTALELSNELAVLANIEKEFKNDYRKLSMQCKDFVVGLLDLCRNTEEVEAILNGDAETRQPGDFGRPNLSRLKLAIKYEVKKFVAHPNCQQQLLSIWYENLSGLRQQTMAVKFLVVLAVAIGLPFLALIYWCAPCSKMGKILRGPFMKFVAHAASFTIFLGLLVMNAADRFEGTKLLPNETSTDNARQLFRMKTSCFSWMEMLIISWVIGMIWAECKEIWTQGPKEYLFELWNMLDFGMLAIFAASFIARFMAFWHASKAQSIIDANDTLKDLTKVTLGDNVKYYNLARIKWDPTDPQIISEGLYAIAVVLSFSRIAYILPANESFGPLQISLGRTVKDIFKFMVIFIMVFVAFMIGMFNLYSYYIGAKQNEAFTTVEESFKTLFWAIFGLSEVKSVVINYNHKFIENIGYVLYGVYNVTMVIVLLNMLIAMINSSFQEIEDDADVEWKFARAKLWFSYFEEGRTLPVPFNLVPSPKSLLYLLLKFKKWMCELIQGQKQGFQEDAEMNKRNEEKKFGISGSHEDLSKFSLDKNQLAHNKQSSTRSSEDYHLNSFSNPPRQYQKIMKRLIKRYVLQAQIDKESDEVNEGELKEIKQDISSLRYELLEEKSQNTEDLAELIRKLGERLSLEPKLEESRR
# [9] = molecular target: Short transient receptor potential channel 6 (Mus musculus) (UniProt Q61143); test: TRPC6 opening by TRPC4 activator hits – cell-based, HEK293, membrane potential dye, duplicate, selectivity assay for TRPC4 activator project, confirmation (AID 434950;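 active means membrane potential signal rise above negative control mean plus 3 SD in both duplicates, also active in the earlier TRPC4 screen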;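 on activation: 0% = buffer only wells and 100% = acetylcholine maximal-effect wells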); details: HEK293 TRPC6, membrane potential fluorescence, at 10 µM; activation: stronger effect = higher value; outcome: activation
# [10] = molecular target: Short transient receptor potential channel 6 (Mus musculus) (UniProt Q61143); test: positive modulators of mouse TRPC6 channel – HEK293 cells, membrane potential dye, duplicate, selectivity assay for TRPC4 potentiator project, confirmation (AID 434952;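 active means compound raising the membrane signal above positive-control mean plus 3 SD in both repeats, and a primary screen hit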); details: HEK293 TRPC6, membrane potential dye fluorescence, at 10 µM, maximal acetylcholine added after compound; stronger effect = higher value
# [11] = molecular target: Short transient receptor potential channel 4 (Mus musculus) (UniProt Q9QUQ5); test: calcium flux activators in TRPC4/5HT1a cells, counter-screen for TRPC4 activator project, cell-based, second counter screen, HEK293 TRPC4/5HT1a, Fluo-4 (AID 434977;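 active means calcium signal rise above buffer-control mean plus 5 SD in both duplicates, and also a hit in the primary screen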;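 on activation: plate controls were assay buffer for no effect and maximal serotonin response for full effect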); details: Fluo-4 calcium flux, at 10 µM; stronger effect = higher value
# [12] = serotonin-gated TRPC4 signal block – cell-based, second counter screen, HEK293 TRPC4/5HT1a, Fluo-4, counter-screen for TRPC4 inhibitor project, confirmation (AID 434978;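 active means primary screen active whose calcium signal fell more than 3 SD beyond the full-serotonin control mean in both duplicate plates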;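 further: serotonin given first at submaximal then at maximal dose after compound preincubation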); details: Fluo-4 calcium flux, at 10 µM, serotonin added to trigger calcium flux; stronger effect = higher value
# [13] = tested on: TRPC4 (mouse), co-expressed with 5HT1a in HEK293; test: enhancement of serotonin-evoked TRPC4 response – cell-based, second counter screen, HEK293 TRPC4/5HT1a, Fluo-4, counter-screen for TRPC4 potentiator project, confirmation (AID 434979;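 active means signal rise over 3 SD above mean of control wells given weak agonist, in both repeats and first screen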); details: Fluo-4 calcium flux, at 10 µM, serotonin added at its EC20 dose; stronger effect = higher value
# [14] = nonspecific calcium rise without TRPC4 – cell-based, HEK293 mu-opioid receptor line, counter-screen for TRPC4 activator project, confirmation (AID 449723); details: HEK293 mu-opioid cells, Fluo-4 calcium fluorescence, at 10 µM; stronger effect = higher value;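 further: counter screen cells carry the mu-opioid receptor alone and lack TRPC4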
# [15] = nonspecific potentiation of DAMGO calcium response – cell-based, HEK293 mu-opioid receptor line, counter-screen for TRPC4 allosteric potentiator project, confirmation (AID 449724;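 active means calcium signal rise more than 3 SD above the low-dose agonist control mean, in both duplicate plates and the primary screen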); details: HEK293 mu-opioid receptor cells, Fluo-4 calcium flux, at 10 µM, compound added before EC20 DAMGO stimulus; stronger effect = higher value
# [16] = molecular target: Short transient receptor potential channel 4 (Mus musculus) (UniProt Q9QUQ5); test: block of DAMGO-driven TRPC4 calcium entry – cell-based, HEK293 TRPC4/mu-opioid, Fluo-4 calcium, dose response (AID 434942;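 active means primary screen inhibitor hit that blocks the TRPC4 channel at some tested dose, yielding a dose curve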)
# [17] = nonspecific flux increase, KCNQ1-free cells – parental CHO cells, counter-screen for KCNQ1 potentiator project (AID 493006;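 active means duplicate-averaged activation above buffer control mean plus 5 SD of those controls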); details: parental CHO-K1 cells, FluxOR thallium flux, at 10 µM; stronger effect = higher value
# [18] = molecular target: Potassium voltage-gated channel subfamily KQT member 1 (Homo sapiens) (UniProt P51787); test: enhancement of KCNQ1 channel thallium flux – FluxOR thallium flux, CHO cells, duplicates, confirmation (AID 493007;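 active means potentiation averaged over duplicate wells exceeding buffer-only control mean by more than 3 SD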;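 on outcome: cells depolarized by a potassium plus thallium sulfate stimulus after compound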;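 on potentiation: 0% = buffer-only wells and 100% = R-L3 activator control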); details: KCNQ1 cell line, FluxOR thallium flux fluorescence, at 10 µM; stronger effect = higher value, % of reference activator effect, buffer zero
# Sequence of Potassium voltage-gated channel subfamily KQT member 1 (Homo sapiens) (P51787 whole entry, looked up): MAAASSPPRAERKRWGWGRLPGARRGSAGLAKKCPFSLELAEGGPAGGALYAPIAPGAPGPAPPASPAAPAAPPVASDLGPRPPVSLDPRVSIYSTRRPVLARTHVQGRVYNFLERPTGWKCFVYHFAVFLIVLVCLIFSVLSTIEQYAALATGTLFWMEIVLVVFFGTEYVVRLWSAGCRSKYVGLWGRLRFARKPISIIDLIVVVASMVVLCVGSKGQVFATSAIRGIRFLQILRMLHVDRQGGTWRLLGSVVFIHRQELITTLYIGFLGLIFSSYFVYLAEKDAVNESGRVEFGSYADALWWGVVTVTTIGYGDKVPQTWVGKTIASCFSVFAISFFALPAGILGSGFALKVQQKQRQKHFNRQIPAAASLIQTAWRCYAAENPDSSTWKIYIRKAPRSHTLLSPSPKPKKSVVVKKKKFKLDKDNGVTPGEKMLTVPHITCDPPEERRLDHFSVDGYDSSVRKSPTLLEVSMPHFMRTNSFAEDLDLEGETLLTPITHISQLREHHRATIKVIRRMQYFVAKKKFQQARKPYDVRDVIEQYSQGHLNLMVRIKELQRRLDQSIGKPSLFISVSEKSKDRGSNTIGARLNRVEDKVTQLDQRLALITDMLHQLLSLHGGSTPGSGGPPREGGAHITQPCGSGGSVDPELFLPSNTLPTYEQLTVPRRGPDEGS
# [19] = molecular target: Potassium voltage-gated channel subfamily KQT member 2 (Rattus norvegicus) (UniProt O88943); test: KCNQ2 thallium flux enhancement – KCNQ2-CHO-K1 cells, selectivity assay for KCNQ1 potentiator project (AID 493009;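 active means mean duplicate potentiation above the buffer control mean plus 5 SD of buffer wells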;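 further: assay conditions were tuned for KCNQ1 rather than KCNQ2 modulators; signal is max minus min fluorescence divided by baseline after thallium stimulus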); details: FluxOR thallium flux fluorescence, at 10 µM; stronger effect = higher value, scaled: buffer 0, activator control 100
# Sequence of Potassium voltage-gated channel subfamily KQT member 2 (Rattus norvegicus) (O88943 whole entry, looked up): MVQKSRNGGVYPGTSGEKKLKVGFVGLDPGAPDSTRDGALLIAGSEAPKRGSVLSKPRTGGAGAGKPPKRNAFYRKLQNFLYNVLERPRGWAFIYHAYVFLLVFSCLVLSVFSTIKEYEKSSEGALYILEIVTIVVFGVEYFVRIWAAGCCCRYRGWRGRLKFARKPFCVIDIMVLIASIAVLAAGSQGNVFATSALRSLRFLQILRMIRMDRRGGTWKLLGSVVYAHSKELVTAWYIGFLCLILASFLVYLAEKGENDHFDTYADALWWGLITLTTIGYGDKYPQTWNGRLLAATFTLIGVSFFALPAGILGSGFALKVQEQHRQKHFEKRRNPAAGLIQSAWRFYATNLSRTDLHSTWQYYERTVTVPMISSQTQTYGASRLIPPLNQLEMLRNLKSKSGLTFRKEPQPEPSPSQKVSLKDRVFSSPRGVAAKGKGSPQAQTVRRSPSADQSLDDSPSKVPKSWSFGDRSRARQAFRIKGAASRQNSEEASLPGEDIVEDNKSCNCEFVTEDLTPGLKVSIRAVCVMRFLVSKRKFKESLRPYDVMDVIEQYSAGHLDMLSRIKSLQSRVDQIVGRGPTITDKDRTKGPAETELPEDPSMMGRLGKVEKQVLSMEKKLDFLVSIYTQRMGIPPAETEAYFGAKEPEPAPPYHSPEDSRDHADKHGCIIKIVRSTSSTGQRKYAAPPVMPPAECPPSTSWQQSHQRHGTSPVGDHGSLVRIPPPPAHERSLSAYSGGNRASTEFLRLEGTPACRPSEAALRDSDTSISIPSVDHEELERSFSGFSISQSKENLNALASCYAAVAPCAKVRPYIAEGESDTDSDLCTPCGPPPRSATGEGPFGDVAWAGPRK
# [20] = molecular target: Potassium voltage-gated channel subfamily KQT member 1 (Homo sapiens) (UniProt P51787); test: KCNQ1 activators by electrophysiology – IonWorks patch clamp, KCNQ1-CHO cells, orthogonal assay for KCNQ1 potentiator project, confirmation (AID 493184;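 active means current rise at least 3 SD above the untreated control mean in each of two repeat wells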;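 on current potentiation: percent change of the same well's current before compound addition so 0% = no change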); details: automated patch clamp current, at 10 µM; stronger effect = higher value
structure (smiles),measurement,setting,value
COc1cccc(CNCc2ccccn2)c1OC,outcome,[1],inactive
same,activation,[2],56% (active)
same,outcome,[3],inactive
same,outcome,[4],inactive
same,outcome,[5],inactive
same,outcome,[6],inactive
same,outcome,[7],inactive
same,outcome,[8],inactive
same,activation,[9],40% (active)
same,outcome,[10],inactive
same,outcome,[11],inactive
same,outcome,[12],inactive
same,outcome,[13],inactive
same,outcome,[14],inactive
same,outcome,[15],inactive
Cc1ccc(OCC(=O)NNC(=S)NC(=O)C(C)(C)C)c(Br)c1,activation,[1],120% (active)
same,outcome,[2],inactive
same,outcome,[3],inactive
same,outcome,[4],inactive
same,outcome,[5],inactive
same,outcome,[6],inactive
same,outcome,[7],inactive
same,outcome,[16],inactive
same,outcome,[8],inactive
same,activation,[9],24% (active)
same,outcome,[10],inactive
same,activation,[11],90.9% (active)
same,outcome,[12],inactive
same,outcome,[13],inactive
same,activation,[14],19.6% (active)
same,outcome,[15],inactive
same,outcome,[17],inactive
same,potentiation,[18],73% (active)
same,potentiation,[19],158% (active)
same,outcome,[20],inactive
OCCN1CCN(Cc2cc(Br)cc(Br)c2O)CC1,activation,[1],199% (active)
same,activation,[2],170% (active)
same,outcome,[3],inactive
same,outcome,[4],inactive
same,outcome,[5],inactive
same,outcome,[6],inactive
same,outcome,[7],inactive
same,outcome,[16],inactive
same,outcome,[8],inactive
same,activation,[9],32% (active)
same,outcome,[10],inactive
same,activation,[11],85.4% (active)
same,outcome,[12],inactive
same,outcome,[13],inactive
same,outcome,[14],inactive
same,outcome,[15],inactive
same,outcome,[17],inactive
same,outcome,[18],inactive
same,outcome,[19],inactive
same,outcome,[20],inactive
COc1ccc(C(=O)NNC(=S)NC(=O)c2ccccc2)cc1,activation,[1],130% (active)
same,outcome,[2],inactive
same,outcome,[3],inactive
same,outcome,[4],inactive
same,outcome,[5],inactive
same,outcome,[6],inactive
same,outcome,[7],inactive
same,outcome,[16],inactive
same,outcome,[8],inactive
same,activation,[9],32% (active)
same,outcome,[10],inactive
same,activation,[11],87.5% (active)
same,outcome,[12],inactive
same,outcome,[13],inactive
same,activation,[14],32.5% (active)
same,outcome,[15],inactive
same,outcome,[17],inactive
same,potentiation,[18],58.5% (active)
same,potentiation,[19],166% (active)
same,outcome,[20],inactive
COc1ccc(C(=O)NC(=S)NNC(=O)c2cccc(C)c2)cc1,activation,[1],142% (active)
same,outcome,[2],inactive
same,outcome,[3],inactive
same,outcome,[4],inactive
same,outcome,[5],inactive
same,outcome,[6],inactive
same,outcome,[7],inactive
same,outcome,[16],inactive
same,outcome,[8],inactive
same,activation,[9],27% (active)
same,outcome,[10],inactive
same,activation,[11],133% (active)
same,outcome,[12],inactive
same,outcome,[13],inactive
same,activation,[14],40.2% (active)
same,outcome,[15],inactive
same,outcome,[17],inactive
same,potentiation,[18],128% (active)
same,potentiation,[19],227% (active)
same,outcome,[20],inactive
CC1CN(C(=O)c2ccc(NS(=O)(=O)c3ccc(C(C)(C)C)cc3)cc2)CC(C)O1 (stereo not given),activation,[1],63% (active)
same,outcome,[2],inactive
same,outcome,[3],inactive
same,outcome,[4],inactive
same,outcome,[5],inactive
same,outcome,[6],inactive
same,outcome,[7],inactive
same,outcome,[16],inactive
same,outcome,[8],inactive
same,activation,[9],39.5% (active)
same,outcome,[10],inactive
same,activation,[11],30.9% (active)
same,outcome,[12],inactive
same,outcome,[13],inactive
same,activation,[14],16.1% (active)
same,outcome,[15],inactive
same,outcome,[17],inactive
same,outcome,[18],inactive
same,outcome,[19],inactive
same,outcome,[20],inactive
CC(C)(C)C(=O)NC(=S)NNC(=O)C(c1ccccc1)c1ccccc1,activation,[1],286% (active)
same,outcome,[2],inactive
same,outcome,[3],inactive
same,outcome,[4],inactive
same,outcome,[5],inactive
same,outcome,[6],inactive
same,outcome,[7],inactive
same,outcome,[16],inactive
same,outcome,[8],inactive
same,activation,[9],46% (active)
same,outcome,[10],inactive
same,activation,[11],158% (active)
same,outcome,[12],inactive
same,outcome,[13],inactive
same,activation,[14],119% (active)
same,outcome,[15],inactive
same,outcome,[17],inactive
same,potentiation,[18],22% (active)
same,outcome,[19],inactive
same,outcome,[20],inactive
COc1ccccc1NS(=O)(=O)c1cccc(C(=O)NC2CCN(Cc3ccccc3)CC2)c1,activation,[1],90% (active)
same,outcome,[2],inactive
same,outcome,[3],inactive
same,outcome,[4],inactive
same,outcome,[5],inactive
same,inhibition,[6],72% (active)
same,outcome,[7],inactive
same,outcome,[8],inactive
same,activation,[9],38.5% (active)
same,outcome,[10],inactive
same,outcome,[11],inactive
same,outcome,[12],inactive
same,outcome,[13],inactive
same,outcome,[14],inactive
same,outcome,[15],inactive
C/C=C(\C)CN1CCC(n2nccc2NC(=O)CCc2ccccc2)CC1,outcome,[1],inactive
same,outcome,[2],inactive
same,outcome,[3],inactive
same,outcome,[4],inactive
same,inhibition,[5],97% (active)
same,inhibition,[6],86% (active)
same,outcome,[7],inactive
same,outcome,[8],inactive
same,activation,[9],58.5% (active)
same,outcome,[10],inactive
same,outcome,[11],inactive
same,outcome,[12],inactive
same,outcome,[13],inactive
same,outcome,[14],inactive
same,outcome,[15],inactive
COc1cc(OC)cc(C(=O)NC(=S)NNC(=O)[C@H]2C[C@@H]2c2ccccc2)c1,activation,[1],162% (active)
same,outcome,[2],inactive
same,outcome,[3],inactive
same,outcome,[4],inactive
same,outcome,[5],inactive
same,outcome,[6],inactive
same,outcome,[7],inactive
same,outcome,[16],inactive
same,outcome,[8],inactive
same,outcome,[9],inactive
same,outcome,[10],inactive
same,activation,[11],99% (active)
same,outcome,[12],inactive
same,outcome,[13],inactive
same,activation,[14],40.4% (active)
same,outcome,[15],inactive
same,outcome,[17],inactive
same,potentiation,[18],37.5% (active)
same,outcome,[19],inactive
same,outcome,[20],inactive
CCc1ccc(C(CNc2nc(C(F)(F)F)nc3ccccc23)N(C)C)cc1 (stereo not given),outcome,[1],inactive
same,outcome,[2],inactive
same,outcome,[3],inactive
same,outcome,[4],inactive
same,outcome,[5],inactive
same,outcome,[6],inactive
same,outcome,[7],inactive
same,outcome,[8],inactive
same,outcome,[9],inactive
same,outcome,[10],inactive
same,outcome,[11],inactive
same,outcome,[12],inactive
same,outcome,[13],inactive
same,outcome,[14],inactive
same,outcome,[15],inactive
CN(C)CCN(C(=O)C1CCCCC1)c1nc2cc3c(cc2s1)OCO3,outcome,[1],inactive
same,outcome,[2],inactive
same,outcome,[3],inactive
same,outcome,[4],inactive
same,inhibition,[5],75% (active)
same,outcome,[6],inactive
same,outcome,[7],inactive
same,outcome,[8],inactive
same,outcome,[9],inactive
same,outcome,[10],inactive
same,outcome,[11],inactive
same,outcome,[12],inactive
same,outcome,[13],inactive
same,outcome,[14],inactive
same,outcome,[15],inactive
Cc1onc(-c2ccccc2)c1C(=O)NNC(=S)NC(=O)c1ccc(F)cc1,activation,[1],201% (active)
same,outcome,[2],inactive
same,outcome,[3],inactive
same,outcome,[4],inactive
same,outcome,[5],inactive
same,outcome,[6],inactive
same,outcome,[7],inactive
same,outcome,[16],inactive
same,outcome,[8],inactive
same,activation,[9],27.5% (active)
same,outcome,[10],inactive
same,activation,[11],110% (active)
same,outcome,[12],inactive
same,outcome,[13],inactive
same,activation,[14],58.7% (active)
same,outcome,[15],inactive
same,outcome,[17],inactive
same,outcome,[18],inactive
same,outcome,[19],inactive
same,current potentiation,[20],16.2% (active)
